A short description of assay [1]: qHTS assay to identify small molecule antagonists of the thyroid receptor (TR) signaling pathway (AID 743065). Also: series mostly up to about 70 µM; nearly all actives have a fitted effect of over 55% in size. The method, boiled down:
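Antagonism measured as loss of luciferase signal in GH3 cells stably carrying a TRE-luciferase reporter, co-treated with compound and T3 (1 nM final) for 23.5 h at 37 C. Viability was read in the same well by CellTiter-Fluor.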
Background: In qHTS, concentration-response curves come from the screen itself.

Assay [2] deals with thyroid hormone receptor (rat, GH3 cells). The experiment in a line: qHTS assay to identify small molecule agonists of the thyroid receptor (TR) signaling pathway (AID 743066; calls by dose curve).
Assay [3] can be described thus: qHTS assay to identify small molecule antagonists of the estrogen receptor alpha (ER-alpha) signaling pathway - cell viability counter screen (AID 743074; calls by dose curve;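 also: HEK293 cells carrying ER-alpha-UAS-bla reporter stimulated with 17beta-estradiol; nearly all actives have a fitted effect of over 45% in size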).
Another assay concerns the target Aromatase (Homo sapiens) (UniProt P11511). The experiment in a line: qHTS assay to identify aromatase inhibitors (AID 743083). Also: series mostly up to about 70 µM; nearly all actives have a fitted effect of over 55% in size.
The nature of assay [4]: qHTS assay to identify aromatase inhibitors - cell viability counter screen (AID 743084).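 Also: cells stimulated with testosterone during compound exposure; nearly all actives have a fitted effect of over 55% in size.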
Assay [5] concerns the target Aryl hydrocarbon receptor (Homo sapiens) (UniProt P35869). The experiment in a line: qHTS assay to identify small molecule that activate the aryl hydrocarbon receptor (AhR) signaling pathway (AID 743085).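 Also: HG2L7.5c1 human HepG2 liver cells with stably integrated DRE-driven firefly reporter; series mostly up to about 70 µM; nearly all actives have a fitted effect of over 15% in size.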 In outline:
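Compounds were tested in HepG2 hepatocellular carcinoma cells harbouring a stably integrated luciferase gene under control of 20 DREs. Increased reporter signal after 24 h treatment at 37C was taken as AhR activation.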

Assay [6] in a line: qHTS assay to identify small molecule that activate the aryl hydrocarbon receptor (AhR) signaling pathway - cell viability counter screen (AID 743086).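 Also: HepG2 liver cells carrying the AhR DRE luciferase reporter; series mostly up to about 70 µM; nearly all actives have a fitted effect of over 45% in size.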 In outline:
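Cytotoxicity counter screen: CellTiter-Fluor signal (30 min, 37 C) in 4000 HepG2 cells/well carrying the DRE-luciferase reporter, following 24 h compound exposure at 37 C.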

For assay [7], the target named is Peroxisome proliferator-activated receptor gamma (Homo sapiens) (UniProt P37231). The experiment in a line: qHTS assay to identify small molecule agonists of the peroxisome proliferator-activated receptor gamma (PPARg) signaling pathway (AID 743094; active = well fitted activation curve with a large enough effect in the signal ratio in the repeat runs, not every such curve was filed as active; the % refers to the signal ratio). The method, boiled down:
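GeneBLAzer PPARg UAS-bla HEK293H cells were plated, rested 5 h, then exposed to compounds for 17 h at 37C. Beta-lactamase activity was read by LiveBLAzer B/G FRET substrate fluorescence after 1 h at room temperature.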

Assay [8] in a line: qHTS assay to identify small molecule antagonists of the peroxisome proliferator-activated receptor gamma (PPARg) signaling pathway - cell viability counter screen (AID 743194). Also: nearly all actives have a fitted effect of over 55% in size. The method, boiled down:
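Viability was measured as CellTiter-Glo luminescence in GeneBLAzer PPARg UAS-bla HEK293H cells. These cells had been exposed 17 h at 37 C to compounds together with rosiglitazone at 50 nM final, with the beta-lactamase readout taken in the same wells.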

A short description of assay [9]: qHTS assay for small molecule agonists of the antioxidant response element (ARE) signaling pathway (AID 743202; active = well fitted activation curve with a large enough effect in the signal ratio in the repeat runs, not every such curve was filed as active; the % refers to the signal ratio; also: potency is read from the fitted curve at half-maximal effect). In outline:
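Quantitative high-throughput format in HepG2 cells bearing an integrated ARE-beta-lactamase reporter. Compound exposure lasted 16 h at 37 C, and fluorescence was read 2 h after adding LiveBLAzer B/G substrate at room temperature.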

A short description of assay [10]: qHTS assay for small molecule agonists of the antioxidant response element (ARE) signaling pathway - cell viability counter screen (AID 743203; calls by dose curve; also: nearly all actives have a fitted effect of over 55% in size). In outline:
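ARE-bla HepG2 cells were plated, rested 5 h at 37C/5% CO2, then exposed to compounds in DMSO for 16 h. Viability was read as CellTiter-Glo luminescence after 30 min at room temperature, in the same wells as the ARE screen.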

Assay [11] in a line: qHTS assay for small molecule activators of the heat shock response signaling pathway (AID 743210; active = well fitted activation curve with a large enough effect in the signal ratio in the repeat runs, with a control signal flat, not every such curve was filed as active; the % refers to the signal ratio;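 also: HeLa cells with beta-lactamase reporter driven by heat shock elements; series mostly up to about 63 µM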). The method, boiled down:
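HeLa HSE-bla cells, overnight plating; cpd in DMSO 5 h, 37 C; LiveBLAzer B/G FRET substrate 2.5 h RT; fluorescence intensity read.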

Assay [12] can be described thus: qHTS assay to identify small molecule agonists of the peroxisome proliferator-activated receptor delta (PPARd) signaling pathway - cell viability counter screen (AID 743211). Also: nearly all actives have a fitted effect of over 55% in size. The method, boiled down: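 Counter screen for cytotoxicity run in parallel with the PPARd reporter screen. Beta-lactamase reporter HEK293H cells exposed to compounds 17 h; ATP-based CellTiter-Glo luminescence quantified viability.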

In assay [13] the target is Estrogen receptor (Homo sapiens) (UniProt P03372). The experiment in a line: qHTS assay to identify small molecule antagonists of the estrogen receptor alpha (ER-alpha) signaling pathway (AID 743069; active = well fitted curve in the direction sought with a large enough effect in the signal ratio in the repeat runs, not every such curve was filed as active; the % refers to the signal ratio). In outline:
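ER-alpha-UAS-bla GripTite HEK293 line; 2% charcoal-stripped FBS overnight; plated, 4 hr 37C/5% CO2; cpd in DMSO + 17beta-estradiol, 18 hr 37C; LiveBLAzer B/G FRET substrate 2 hr RT; fluorescence intensity.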

For assay [14] the target is unchanged. The experiment in a line: qHTS assay to identify small molecule agonists of the estrogen receptor alpha (ER-alpha) signaling pathway (AID 743075; calls by dose curve;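 also: HEK293 GripTite cells with ER-alpha and UAS-driven beta-lactamase reporter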).
Assay [15] shares this target. The experiment in a line: qHTS assay to identify small molecule agonists of the estrogen receptor alpha (ER-alpha) signaling pathway using the BG1 cell line (AID 743079). Also: nearly all actives have a fitted effect of over 20% in size.
A short description of assay [16]: qHTS assay to identify small molecule antagonists of the estrogen receptor alpha (ER-alpha) signaling pathway using the BG1 cell line (AID 743080; calls by dose curve;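 also: BG1 cells stimulated with 17beta-estradiol alongside compound; series mostly up to about 70 µM; nearly all actives have a fitted effect of over 25% in size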). The method, boiled down:
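Luminescence from a 4×ERE-luciferase reporter in BG1-Luc-4E2 cells served as read-out. Cells, pre-cultured 5 days in stripped-serum phenol-red-free medium, were exposed to compound with 17beta-estradiol co-stimulation for 21.5 h at 37 C.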

The nature of assay [17]: qHTS assay to identify small molecule antagonists of the estrogen receptor alpha (ER-alpha) signaling pathway using the BG1 cell line - cell viability counter screen (AID 743081).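 Also: compound given together with 17beta-estradiol as the ER stimulus; series mostly up to about 70 µM; nearly all actives have a fitted effect of over 45% in size.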
In assay [18] the target is Peroxisome proliferator-activated receptor gamma (Homo sapiens) (UniProt P37231). The experiment in a line: qHTS assay to identify small molecule antagonists of the peroxisome proliferator-activated receptor gamma (PPARg) signaling pathway (AID 743191; calls by dose curve; also: series mostly up to about 63 µM; nearly all actives have a fitted effect of over 30% in size). The method, boiled down: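 Beta-lactamase reporter under UAS control in HEK293H PPARg-bla cells; compound treatment 17 h at 37C. Read-out: fluorescence intensity after 1 h room-temperature incubation with LiveBLAzer B/G FRET substrate.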

Assay [19] is described as follows: qHTS assay for small molecule activators of the heat shock response signaling pathway - cell viability counter screen (AID 743209). Also: nearly all actives have a fitted effect of over 50% in size. In outline:
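HSE-bla HeLa cells plated overnight, then exposed to Tox21 compounds (23 nL in DMSO) for 5 h at 37 C. After the bla reporter read, CellTiter-Glo was added in the same wells and luminescence read after 30 min at room temperature.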

Results on 14 molecules are retold here after PubChem BioAssay (Tox21).

Structures are written as SMILES. Results filed as inconclusive are left out. Unmarked numbers belong to inactive results. Calls of active or inactive are those of the source. Unless noted, calls follow the shape of the dose curve; as a rule, active = well fitted curve in the direction sought with a large enough effect in the repeat runs; inconclusive = weak or mixed curves; inactive = no such curve, though single readings can be large; an effect the other way counts as inactive or inconclusive.
% is scaled to controls: 0 for no effect and ±100 for the full control effect.

Sequence of Peroxisome proliferator-activated receptor gamma (Homo sapiens) (P37231 whole entry, looked up): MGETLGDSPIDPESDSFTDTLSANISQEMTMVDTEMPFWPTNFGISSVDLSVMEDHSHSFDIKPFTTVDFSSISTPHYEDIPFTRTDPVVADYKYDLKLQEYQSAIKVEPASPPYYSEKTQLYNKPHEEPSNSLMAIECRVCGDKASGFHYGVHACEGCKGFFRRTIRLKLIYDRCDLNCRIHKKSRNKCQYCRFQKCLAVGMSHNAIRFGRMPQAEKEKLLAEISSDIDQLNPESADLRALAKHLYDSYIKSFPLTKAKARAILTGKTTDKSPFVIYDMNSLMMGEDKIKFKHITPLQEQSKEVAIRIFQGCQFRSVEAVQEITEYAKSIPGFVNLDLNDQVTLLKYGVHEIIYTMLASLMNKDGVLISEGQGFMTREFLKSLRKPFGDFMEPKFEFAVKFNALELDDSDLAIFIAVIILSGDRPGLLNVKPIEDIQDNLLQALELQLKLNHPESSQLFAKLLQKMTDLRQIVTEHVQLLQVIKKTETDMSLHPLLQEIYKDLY
Sequence of Aryl hydrocarbon receptor (Homo sapiens) (P35869 whole entry, looked up): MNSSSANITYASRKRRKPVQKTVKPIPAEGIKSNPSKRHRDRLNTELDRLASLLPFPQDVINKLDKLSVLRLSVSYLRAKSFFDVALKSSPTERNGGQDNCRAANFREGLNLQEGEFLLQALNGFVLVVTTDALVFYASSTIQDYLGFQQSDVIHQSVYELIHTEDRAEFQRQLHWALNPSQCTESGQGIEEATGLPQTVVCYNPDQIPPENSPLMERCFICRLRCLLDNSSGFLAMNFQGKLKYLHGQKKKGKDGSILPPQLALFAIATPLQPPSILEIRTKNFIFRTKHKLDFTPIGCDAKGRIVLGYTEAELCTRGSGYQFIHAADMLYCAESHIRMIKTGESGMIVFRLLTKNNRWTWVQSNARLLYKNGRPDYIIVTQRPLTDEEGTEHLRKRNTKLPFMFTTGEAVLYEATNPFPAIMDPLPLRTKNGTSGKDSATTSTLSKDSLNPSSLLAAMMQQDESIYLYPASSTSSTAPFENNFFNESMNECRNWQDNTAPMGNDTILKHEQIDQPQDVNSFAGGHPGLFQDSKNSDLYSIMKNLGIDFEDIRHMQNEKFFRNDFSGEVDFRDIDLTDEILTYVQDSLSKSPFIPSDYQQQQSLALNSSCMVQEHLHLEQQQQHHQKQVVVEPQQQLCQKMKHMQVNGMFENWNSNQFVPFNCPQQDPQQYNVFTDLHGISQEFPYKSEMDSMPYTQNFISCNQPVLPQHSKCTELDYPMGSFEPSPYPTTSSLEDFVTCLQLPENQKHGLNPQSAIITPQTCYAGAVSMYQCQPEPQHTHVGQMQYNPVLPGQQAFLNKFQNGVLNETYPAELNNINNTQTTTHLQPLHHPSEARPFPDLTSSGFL
Sequence of Estrogen receptor (Homo sapiens) (P03372 whole entry, looked up): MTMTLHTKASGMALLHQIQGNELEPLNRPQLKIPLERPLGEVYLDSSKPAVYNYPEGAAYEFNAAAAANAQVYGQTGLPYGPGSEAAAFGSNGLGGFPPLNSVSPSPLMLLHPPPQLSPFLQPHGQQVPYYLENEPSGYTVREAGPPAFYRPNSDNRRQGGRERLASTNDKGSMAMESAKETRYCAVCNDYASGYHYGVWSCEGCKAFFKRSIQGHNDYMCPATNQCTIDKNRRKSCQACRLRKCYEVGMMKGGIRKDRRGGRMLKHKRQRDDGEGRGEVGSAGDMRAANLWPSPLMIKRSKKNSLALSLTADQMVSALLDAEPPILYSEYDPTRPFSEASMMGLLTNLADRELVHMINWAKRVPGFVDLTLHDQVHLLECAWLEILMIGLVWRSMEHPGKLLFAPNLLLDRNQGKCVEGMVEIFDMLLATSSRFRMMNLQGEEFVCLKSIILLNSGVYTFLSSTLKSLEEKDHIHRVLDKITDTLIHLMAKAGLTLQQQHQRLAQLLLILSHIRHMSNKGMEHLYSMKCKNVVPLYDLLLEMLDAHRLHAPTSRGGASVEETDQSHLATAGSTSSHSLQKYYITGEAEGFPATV
Sequence of Aromatase (Homo sapiens) (P11511 whole entry, looked up): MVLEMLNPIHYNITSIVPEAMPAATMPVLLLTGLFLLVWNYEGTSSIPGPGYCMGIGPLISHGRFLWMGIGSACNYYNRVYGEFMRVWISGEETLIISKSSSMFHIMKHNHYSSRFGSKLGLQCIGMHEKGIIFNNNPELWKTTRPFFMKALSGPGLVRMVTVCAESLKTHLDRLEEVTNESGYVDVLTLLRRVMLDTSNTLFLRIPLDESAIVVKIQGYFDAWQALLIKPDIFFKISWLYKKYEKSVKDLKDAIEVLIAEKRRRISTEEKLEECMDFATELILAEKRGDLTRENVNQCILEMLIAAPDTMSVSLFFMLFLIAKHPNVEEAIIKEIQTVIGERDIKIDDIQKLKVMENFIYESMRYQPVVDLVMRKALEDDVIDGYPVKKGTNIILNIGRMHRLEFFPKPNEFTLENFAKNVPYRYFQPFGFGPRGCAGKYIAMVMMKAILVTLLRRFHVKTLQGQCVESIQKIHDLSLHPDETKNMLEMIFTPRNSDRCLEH

Consider `COc1cc(C(=O)NC2CCCNC2)cc(OC)c1OC` (stereo not given), for which the Potency result (in [1]; in assay [2]; in assay [3]; in the assay with Aromatase (Homo sapiens); in assay [5]; in [9]) was “inactive” each time. Moreover, the result in assay [4], in assay [6], in assay [7], in assay [8], in [10] and in assay [11] was inactive. Moreover, in assay [12], the molecule was called inactive.

Regarding `CCOC(=O)COc1ccc2c(C)c(CCN(CC)CC)c(=O)oc2c1Cl`, the Potency entry (in assay [2]; in assay [3]; in assay [14]; in [15]; in assay [16]; with Aromatase (Homo sapiens)) was “inactive” throughout. Besides, the Potency entry in [5] and in assay [9] was “inactive” each time. Moreover, the outcome in assay [13], in assay [17], in [4], in assay [6], in assay [7] and in [18] was inactive. For the same molecule, the outcome in assay [8], in assay [10] and in assay [12] was inactive.

`COC(=O)C(c1ccccc1Cl)N1CCc2sccc2C1` (stereo not given): the Potency entry (in [2]; in [3]; with Aromatase (Homo sapiens); in [5]; in [9]) was “inactive” each time. Further, the molecule was classed as inactive in assay [17], in assay [4], in assay [7], in assay [18], in assay [8] and in [11]. Besides, the molecule was classed as inactive in assay [12].

Take `Cc1nnc(C(=O)NC(C)(C)c2nc(C(=O)NCc3ccc(F)cc3)c(O)c(=O)n2C)o1`: the Potency entry in assay [1], in [2], in [3] and in assay [19] was “inactive” each time. The molecule was classed as inactive in [17], in assay [6], in assay [8], in assay [10], in [11] and in [12].

On to `O=C(O)CCCCCCCCCC(=O)O`, for which the Potency result (in assay [2]; in [3]; in assay [14]; in assay [15]; in the assay with Aromatase (Homo sapiens); in assay [5]) was “inactive” in each case. The Potency entry in [9] is “inactive”. The call in [13], in assay [17], in [4], in [6], in [7] and in assay [18] was inactive. Besides, the molecule was classed as inactive in assay [8], in assay [10], in [11] and in assay [12].

Take `C=CC(=O)CC`: the Potency result (in [2]; in assay [3]; in the assay with Aromatase (Homo sapiens); in [5]; in [9]) was “inactive” each time. In addition, the molecule was called inactive in [17], in assay [4], in [6], in [7], in assay [18] and in [8]. Further, the result in [10], in [11] and in assay [12] was inactive.

For `CCCCCCCCOCCC#N`, the Potency result in assay [1], in assay [2], in assay [3], in assay [5] and in assay [19] was “inactive” in each case. Moreover, the call in assay [17], in assay [4], in assay [6], in assay [7], in assay [18] and in assay [8] was inactive. The molecule was called inactive in [10], in assay [11] and in assay [12].

Regarding `CCCCN1C(=O)c2ccccc2C1=O`, the molecule was classed as inactive in assay [13], in assay [17], in assay [4], in assay [6], in assay [8] and in assay [10]. Moreover, the call in assay [11] and in assay [12] was inactive. Moreover, the Potency result (in assay [3]; in assay [14]; in [15]; in [16]; with Aromatase (Homo sapiens); in assay [5]) was “inactive” throughout. Also, the Potency result in assay [9] and in assay [19] was “inactive” each time.

Regarding `c1cc2ccc3ccc4ccc5cccc6c(c1)c2c3c4c56`, the activity, negative = inhibition in [1] was 1.62% [at 3.79 µM]; with Aromatase (Homo sapiens), -7.29% [at 3.79 µM]. Besides, the activation in [2] is 1% [at 3.63 µM]; in [5] it was 0.485% [at 3.79 µM]. In addition, the activity, negative = cytotoxicity in assay [3] is 7.3% [at 3.02 µM]. Further, the activity change, negative = cytotoxicity in [17] was 17.4% [at 3.79 µM]; in [4], 7.94% [at 3.79 µM]; in assay [8], 27.2% [at 2.7 µM]; in assay [19], 1.58% [at 2.7 µM]; in assay [12] it was -28.1% [at 2.7 µM].

As for `O=C(O)P(=O)(O)O`, the Potency entry (in assay [1]; in assay [2]; in assay [3]; with Aromatase (Homo sapiens); in [5]; in assay [9]) was “inactive” in each case. For the same molecule, the Potency entry in assay [19] is “inactive”. Moreover, the outcome in assay [17], in assay [4], in [6], in assay [8], in assay [10] and in assay [11] was inactive. The call in assay [12] was inactive.

Regarding `CC(=O)Oc1ccc(C(C)=O)cc1`, the Potency result (in assay [1]; in assay [2]; in [14]; in assay [15]; with Aromatase (Homo sapiens); in assay [5]) was “inactive” in each case. Further, the Potency result in [9] was “inactive”. In addition, the molecule was called inactive in assay [17], in assay [4], in [6], in assay [7], in [18] and in assay [8]. In addition, the molecule was classed as inactive in assay [10], in assay [11] and in [12].

Take `O=C1Nc2ccccc2C1=O`: the Potency entry (in assay [1]; in [2]; in [3]; with Aromatase (Homo sapiens); in assay [19]) was “inactive” in each case. In addition, the molecule was classed as inactive in assay [17], in [4], in [6], in [7], in [11] and in [12]. Moreover, in assay [9], the Potency was 27.1 µM (active).

Regarding `CNCCc1ccccn1`, the Potency result (in [1]; in [2]; in assay [3]; with Aromatase (Homo sapiens); in assay [5]; in [9]) was “inactive” in each case. Further, in assay [19], the Potency result is “inactive”. Moreover, the outcome in assay [17], in [4], in assay [6], in assay [8], in assay [10] and in assay [11] was inactive.

Consider `CCCCCCC(O)CO` (stereo not given), for which the Potency entry (in assay [1]; in assay [3]; in [14]; in assay [15]; in [16]; in the assay with Aromatase (Homo sapiens)) was “inactive” in each case. Further, the Potency result in assay [5] and in assay [19] was “inactive” in each case. Also, the molecule was classed as inactive in [13], in [17], in assay [4], in assay [6], in [7] and in assay [8]. The molecule was called inactive in [10], in [11] and in assay [12].
